# Source: the supplement of paper PMC9262897, “Low-cost anti-mycobacterial drug discovery using engineered E. coli” (Nature Communications, 2022)
# Counter-ions that a name gives are not always drawn. ± gives the standard deviation of the averaged measurements.
# Assays:
# Test in all cases: growth (OD600 after 10 h); higher = more growth (less inhibition)
# [1] = test system: E. coli TESEC Alr+ wild-type control; settings: compound 0.1 mM; raw OD600 reference: median of DMSO wells 0.241, cell-free background 0.041
# Method: (§1)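 TESEC Mtb Alr E. coli, or the Alr+ wild-type control, in 384-well plates with Prestwick library compounds at 0.1 mM and 1% DMSO, across arabinose induction levels of 1E3 to 1E7 nM. Growth is read as OD600 after 10 h at 37 °C in triplicate biological replicates.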
# E. coli TESEC Mtb Alr [2] = settings: compound 0.1 mM
# Method: as §1
# E. coli TESEC Mtb Asd = settings: compound 0.1 mM
# Method: (§2)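 TESEC E. coli strains in which the native enzyme is deleted and replaced by arabinose-inducible Mtb Asd, DapB, CysH or TrpD, each grown in its selective medium. Strains were screened against the Prestwick library at 0.1 mM and 1% DMSO in 384-well format at low and high arabinose induction. Growth is read as OD600 after 10 h in triplicate.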
# E. coli TESEC Mtb DapB = settings: compound 0.1 mM
# Method: as §2
# E. coli TESEC Mtb Alr [3] = settings: compound 0.1 mM; remark: listed apart in the source
# Method: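 TESEC Mtb Alr E. coli (ΔaraC ΔtolC ΔentC Δalr ΔdadX, arabinose-inducible Mtb Alr) or the Alr+ wild-type control strain, grown in defined M9-fructose medium without D-alanine in 96-well plates with Prestwick library compounds at 0.1 mM and 1% DMSO. Low Alr induction is 0.1 µM arabinose and high induction is 10 mM arabinose.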
# [4] = arabinose 1000 nM, raw OD600 reference: median of DMSO wells 0.294, cell-free background 0.041
# [5] = arabinose 10000 nM, raw OD600 reference: median of DMSO wells 0.264, cell-free background 0.041
# [6] = arabinose 100000 nM, raw OD600 reference: median of DMSO wells 0.201, cell-free background 0.041
# [7] = arabinose 1000000 nM, raw OD600 reference: median of DMSO wells 0.193, cell-free background 0.041
# [8] = arabinose 10000000 nM, raw OD600 reference: median of DMSO wells 0.146, cell-free background 0.041
# [9] = arabinose induction (level): High, raw OD600 reference: median of DMSO wells 0.331, cell-free background 0.041
# [10] = arabinose induction (level): Low, raw OD600 reference: median of DMSO wells 0.417, cell-free background 0.041
# [11] = arabinose induction (level): High, raw OD600 reference: median of DMSO wells […], cell-free background 0.041
# [12] = arabinose induction (level): Low, raw OD600 reference: median of DMSO wells 0.227, cell-free background 0.041
# [13] = arabinose 100 nM, raw OD600 reference: median of DMSO wells 0.413, cell-free background 0.052
# [14] = arabinose 10000000 nM, raw OD600 reference: median of DMSO wells […], cell-free background 0.052
SMILES,growth [1],growth (E. coli TESEC Mtb Alr [2]; [4]),growth (E. coli TESEC Mtb Alr [2]; [5]),growth (E. coli TESEC Mtb Alr [2]; [6]),growth (E. coli TESEC Mtb Alr [2]; [7]),growth (E. coli TESEC Mtb Alr [2]; [8]),growth (E. coli TESEC Mtb Asd; [9]),growth (E. coli TESEC Mtb Asd; [10]),growth (E. coli TESEC Mtb DapB; [11]),growth (E. coli TESEC Mtb DapB; [12]),growth (E. coli TESEC Mtb Alr [3]; [13]),growth (E. coli TESEC Mtb Alr [3]; [14])
O=C(NCC1CCCCN1)c1cc(OCC(F)(F)F)ccc1OCC(F)(F)F (stereo unspecified) [Flecainide acetate],0.2202 ± 0.00045,0.2999 ± 0.00055,0.276 ± 0.0049,0.188 ± 0.0093,0.168 ± 0.0038,0.143 ± 0.0024,0.263 ± 0.026,0.42 ± 0.091,0.178 ± 0.016,0.213 ± 0.019,0.412 ± 0.011,0.356 ± 0.018
c1ccc(-c2ccc(C(c3ccccc3)n3ccnc3)cc2)cc1 (stereo unspecified) [Bifonazole],0.048 ± 0.0064,0.0456 ± 0.0051,0.0548 ± 0.0019,0.0516 ± 0.0035,0.0499 ± 0.0019,0.0504 ± 0.0085,0.048 ± 0.00098,0.0481 ± 0.0011,0.0611 ± 0.0018,0.0597 ± 0.0022,0.0739 ± 0.015,0.0689 ± 0.0074
CC(=O)N(CC(C)C(=O)O)c1c(I)cc(I)c(N)c1I (stereo unspecified) [Iocetamic acid],0.213 ± 0.007,0.274 ± 0.0081,0.289 ± 0.0072,0.2 ± 0.01,0.265 ± 0.003,0.144 ± 0.0039,0.36 ± 0.022,0.268 ± 0.021,0.202 ± 0.018,0.202 ± 0.019,0.183 ± 0.11,0.397 ± 0.011
Nc1ccc(C(=O)O)c(O)c1 [4-aminosalicylic acid],0.247 ± 0.0075,0.305 ± 0.011,0.277 ± 0.0057,0.201 ± 0.017,0.19 ± 0.004,0.153 ± 0.0068,0.222 ± 0.024,0.377 ± 0.086,0.199 ± 0.025,0.263 ± 0.017,0.422 ± 0.0061,0.302 ± 0.014
CCN(CCO)CCCC(C)Nc1ccnc2cc(Cl)ccc12 (stereo unspecified) [Hydroxychloroquine sulfate],0.228 ± 0.0034,0.282 ± 0.011,0.27 ± 0.0028,0.19 ± 0.015,0.1939 ± 0.0019,0.147 ± 0.0019,0.265 ± 0.052,0.352 ± 0.013,0.198 ± 0.0048,0.24 ± 0.04,0.405 ± 0.01,0.354 ± 0.017
O=C(O)CN(CCN(CC(=O)O)CC(=O)O)CCN(CC(=O)O)CC(=O)O [Pentetic acid],0.049 ± 0.00062,0.0429 ± 0.00085,0.03913 ± 0.00012,0.04467 ± 5.8e-05,0.0427 ± 0.00091,0.0607 ± 0.00086,0.115 ± 0.02,0.0868 ± 0.024,0.0936 ± 0.0035,0.0709 ± 0.0042,0.0559 ± 0.0086,0.061 ± 0.001
CN1CCC(=C2c3ccccc3CC(=O)c3sccc32)CC1 [Ketotifen fumarate],0.196 ± 0.0062,0.254 ± 0.0091,0.246 ± 0.01,0.206 ± 0.032,0.131 ± 0.0024,0.143 ± 0.0042,0.198 ± 0.036,0.39 ± 0.042,0.239 ± 0.043,0.217 ± 0.02,0.405 ± 0.0086,0.303 ± 0.017
O=C(c1ccc(OCCN2CCCCC2)cc1)c1c(-c2ccc(O)cc2)sc2cc(O)ccc12 [Raloxifene hydrochloride],0.0456 ± 0.0048,0.0454 ± 0.0038,0.0428 ± 0.0024,0.048 ± 0.0037,0.0438 ± 0.002,0.0448 ± 0.003,0.062 ± 0.0013,0.0566 ± 0.0034,0.0658 ± 0.014,0.0509 ± 0.0031,0.41 ± 0.007,0.0554 ± 0.0018
C[C@]12CC[C@@H]3c4ccc(O)cc4CC[C@H]3[C@@H]1CC[C@@H]2O [Estradiol-17 beta],0.125 ± 0.012,0.118 ± 0.052,0.214 ± 0.0069,0.157 ± 0.011,0.129 ± 0.0023,0.141 ± 0.0021,0.199 ± 0.0073,0.22 ± 0.0098,0.196 ± 0.0064,0.204 ± 0.012,0.399 ± 0.012,0.218 ± 0.0046
CCCCOc1ccc(CC(=O)NO)cc1 [Bufexamac],0.204 ± 0.0088,0.247 ± 0.014,0.243 ± 0.0037,0.202 ± 0.025,0.118 ± 0.0015,0.0983 ± 0.0016,0.33 ± 0.0049,0.418 ± 0.034,0.18 ± 0.013,0.222 ± 0.088,0.4 ± 0.018,0.284 ± 0.0052
CCn1nc(C(=O)O)c(=O)c2cc3c(cc21)OCO3 [Cinoxacin],0.0813 ± 0.0028,0.0736 ± 0.006,0.0622 ± 0.0033,0.089 ± 0.0035,0.108 ± 0.0017,0.139 ± 0.0015,0.335 ± 0.024,0.244 ± 0.035,0.211 ± 0.013,0.212 ± 0.0088,0.0933 ± 0.016,0.0712 ± 0.0049
CC(CCc1ccccc1)NCC(O)c1ccc(O)c(C(N)=O)c1 (stereo unspecified) [Labetalol hydrochloride],0.191 ± 0.006,0.246 ± 0.015,0.24 ± 0.011,0.174 ± 0.011,0.1371 ± 0.0012,0.137 ± 0.0031,0.26 ± 0.015,0.407 ± 0.046,0.186 ± 0.0091,0.209 ± 0.017,0.413 ± 0.0048,0.321 ± 0.016
CN(CCOc1ccc(NS(C)(=O)=O)cc1)CCc1ccc(NS(C)(=O)=O)cc1 [Dofetilide],0.209 ± 0.0043,0.28 ± 0.0052,0.253 ± 0.008,0.171 ± 0.016,0.173 ± 0.0041,0.133 ± 0.0023,0.213 ± 0.019,0.336 ± 0.076,0.229 ± 0.041,0.241 ± 0.032,0.427 ± 0.0089,0.318 ± 0.0084
CC(CN(C)C)C(C)(O)Cc1ccc(Cl)cc1 (stereo unspecified) [Clobutinol hydrochloride],0.221 ± 0.0026,0.263 ± 0.018,0.265 ± 0.0075,0.197 ± 0.0069,0.181 ± 0.0066,0.142 ± 0.013,0.222 ± 0.015,0.353 ± 0.1,0.187 ± 0.0091,0.222 ± 0.026,0.405 ± 0.0082,0.3421 ± 0.0029
Cc1cccc(C)c1NC(=O)C(C)N (stereo unspecified) [Tocainide hydrochloride],0.26 ± 0.0084,0.318 ± 0.0085,0.269 ± 0.0071,0.187 ± 0.014,0.1844 ± 0.0016,0.145 ± 0.0027,0.209 ± 0.016,0.433 ± 0.031,0.232 ± 0.038,0.244 ± 0.06,0.4 ± 0.015,0.307 ± 0.023
Nc1ccc(S(=O)(=O)Nc2ccc(Cl)nn2)cc1 [Sulfachloropyridazine],0.241 ± 0.0064,0.285 ± 0.029,0.174 ± 0.0032,0.231 ± 0.022,0.0969 ± 0.0044,0.165 ± 0.0072,0.392 ± 0.14,0.412 ± 0.042,0.193 ± 0.013,0.236 ± 0.03,0.421 ± 0.005,0.28 ± 0.029
CN(C)CCCC1(c2ccc(F)cc2)OCc2cc(C#N)ccc21 (stereo unspecified) [Citalopram Hydrobromide],0.207 ± 0.0054,0.272 ± 0.011,0.25 ± 0.0072,0.173 ± 0.0067,0.155 ± 0.0054,0.138 ± 0.0049,0.289 ± 0.024,0.397 ± 0.051,0.191 ± 0.022,0.211 ± 0.017,0.4152 ± 0.0024,0.321 ± 0.017
CCCOc1ccc2[nH]c(NC(=O)OC)nc2c1 [Oxibendazol],0.264 ± 0.025,0.309 ± 0.021,0.269 ± 0.0059,0.213 ± 0.028,0.183 ± 0.0022,0.151 ± 0.0057,0.353 ± 0.1,0.425 ± 0.048,0.191 ± 0.013,0.219 ± 0.027,0.409 ± 0.0096,0.345 ± 0.039
